Rows were chosen to be rich in hits. Some 2.6% of all compounds tested hit in one or more screens of this group.
Cruzain inh noDet: blocks cruzain activity in detergent-free assay; purified cruzain, Z-FR-AMC fluorescence, no detergent; Potency, µM, usual class: inhibitors; 200,000 compounds, 2.3% hits; AID 1476; also: nearly all actives have a fitted effect of over 40% in size
Target sequence (P25779 123-467 limits assumed): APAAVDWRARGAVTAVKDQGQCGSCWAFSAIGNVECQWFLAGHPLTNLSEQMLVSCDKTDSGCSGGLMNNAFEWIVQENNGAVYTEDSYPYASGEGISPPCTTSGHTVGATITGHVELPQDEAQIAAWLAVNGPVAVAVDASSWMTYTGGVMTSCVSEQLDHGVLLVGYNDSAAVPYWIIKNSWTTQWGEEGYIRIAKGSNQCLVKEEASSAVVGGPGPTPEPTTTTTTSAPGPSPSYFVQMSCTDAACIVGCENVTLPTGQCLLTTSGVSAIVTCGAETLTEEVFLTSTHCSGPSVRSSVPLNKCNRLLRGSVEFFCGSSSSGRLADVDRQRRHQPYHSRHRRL
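Detergent-free condition (0.00005% Triton X-100) in acetate buffer pH 5.5 with DTT. 1.5 nM enzyme and compound were pre-mixed 15 min, then 2 uM Z-FR-AMC substrate added; reaction progress from fluorescence change between first and third reads (60 s).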
Cruzain Triton: blocks cruzain activity in presence of Triton detergent; P25779; purified cruzain, Z-FR-AMC fluorescence, 0.01% Triton; Potency, µM, hits mostly inhibitors; 200,000 compounds, 0.43% hits; AID 1478; also: nearly all actives have a fitted effect of over 40% in size
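Cysteine protease activity tested under reducing, mildly acidic conditions (100 mM sodium acetate pH 5.5, 5 mM DTT) plus 0.01% Triton X-100. Cruzain 1.5 nM; substrate Z-FR-AMC 2 uM; 15 min compound preincubation at room temperature.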
Large screens that a line does not name were inactive. Calls follow the shape of the dose curve; as a rule, active = well fitted curve in the direction sought with a large enough effect; inconclusive = small, poorly fitted or top-dose-only effect, or another doubt; inactive = no such curve, though single readings can be large; an effect the other way counts as inactive or inconclusive.

CCOc1cc(/C=N/NC(N)=O)ccc1OC(=O)c1ccc(C)cc1	none
CC1(C)N=C(c2ccc(F)cc2)C(=O)N1CC(=O)Nc1ccccc1Cl	none
CCN1CCN(Cc2nc3cc(NC(=O)c4cc(OC)c(OC)c(OC)c4)ccc3n2CC)CC1	none
Cc1cccc(OCCSc2nc3ccc(NC(=O)COc4ccccc4F)cc3s2)c1	none
Cc1no[n+]([O-])c1COc1ccc(/C=C(\C#N)C(N)=O)cc1	none
CCOC(=O)c1c(NC(=O)CS(=O)(=O)c2ccc(C)cc2)sc2c1CCCCC2	Cruzain inh noDet 3.98µM
O=c1cnc2cnc(Oc3ccccc3)nc2n1C[C@H]1CCCO1	none
Cc1cccc(NC(=O)c2cnn(-c3ccccc3)c2-n2cccc2)c1C	none
Cc1noc(Cn2c(=O)c3cc4c(cc3n(CC(=O)Nc3cccc(Cl)c3)c2=O)OCO4)n1	none
N#C/C(=C\c1ccc(-c2ccc([N+](=O)[O-])cc2Br)o1)C(=O)N1CCN(c2ccccc2)CC1	Cruzain inh noDet 13µM
CCOC(=O)Cn1c(=O)oc2cc(S(=O)(=O)N3CCN(c4cccc(C)c4)C(C)C3)ccc21 (stereo not drawn)	Cruzain inh noDet inconclusive
O=C(c1ccco1)N1CCN(c2c(-c3ccccc3)c3cc(Cl)ccc3[nH]c2=O)CC1	Cruzain inh noDet inconclusive
Cc1ccc(C(=O)c2sc3c(c2N)c(=O)[nH]c(=O)n3CCc2ccccc2)cc1	Cruzain inh noDet 12.6µM
O=C1OCCN1C(=O)[C@H]1[C@H](c2ccc(Cl)cc2)C(c2ccc(F)cc2)=NN1c1ccc(Br)cc1	Cruzain inh noDet 11.2µM
O=C(Nc1nnc(-c2ccc3c(c2)OCCO3)o1)c1ccc(Cc2ccccc2)cc1	Cruzain inh noDet 13µM
CCCS(=O)(=O)Nc1cc(-c2cn3cccc(C)c3n2)ccc1C	none
Cc1cc(NC(=O)CSc2nnc(Nc3ccccc3)s2)no1	Cruzain inh noDet 15.8µM
O=C(NC1(C(F)(F)F)NC(=O)N(CCc2ccccc2)C1=O)c1ccccc1F (stereo not drawn)	none
CCOc1cc(/C=N/NC(=O)c2cc(C)[nH]n2)ccc1OC(=O)c1ccc([N+](=O)[O-])cc1	none
CCC(=O)Nc1nnc(SCC(=O)c2ccc3c(c2)Cc2ccccc2-3)s1	Cruzain inh noDet 20µM
COc1cc(CN(C(=O)COc2ccccc2)c2ccccn2)cc(OC)c1OC	none
Cc1cc(NC(=O)c2ccc(Cl)c(Cl)c2)ccc1-c1cc2ccccc2oc1=O	none
CCn1c(C(=O)Nc2ccc(C)cc2C)cc2sc(Cl)cc21	none
O=C(Cc1ccccc1)c1nc2ccccc2s1	none
Cc1cccc(C)c1OCc1nnc(NC(=O)CSc2ccc(Cl)cc2)s1	Cruzain inh noDet 25.1µM
COc1ccc(-c2nn3c(-c4ccccn4)nnc3s2)cc1OC	none
Cc1ccccc1Nc1nc(CSc2nnnn2-c2ccccc2)cs1	Cruzain inh noDet 20µM
N#Cc1cccc(-c2nc3cnc(N4CCOCC4)nc3n(C3CC3)c2=O)c1	none
O=C1c2ccccc2CC[C@H]1CNCCc1ccc(O)cc1	none
CCOc1ccccc1C(=O)NCc1ccc2c(c1)CCN2C(=O)c1ccccc1	none
COC(=O)c1c(NC(=O)c2c(OC)cccc2OC)sc2c1CCCC2	none
COc1ccccc1NC(=O)C1CCN(S(=O)(=O)c2ccc3[nH]c4c(c3c2)CCCCC4)CC1	Cruzain inh noDet 20µM
O=C(Nc1ccc2c(c1)CCCN2C(=O)c1cccs1)c1cccc(C(F)(F)F)c1	none
Cc1ccc(CN2C(=O)C3(c4ccccc42)N(c2ccc(C)c(Cl)c2)C(=O)CS3(=O)=O)cc1 (stereo not drawn)	Cruzain inh noDet 1.3µM
C=CCn1c(SCC(=O)Nc2ccccc2OC)nnc1-c1ccco1	none
CCOc1ccc(N(Cc2cc3cc(C)ccc3[nH]c2=O)C(=O)c2cccc(Cl)c2)cc1	none
COc1cccc(CN2CCCN(Cc3ccc(F)cc3)S2(=O)=O)c1	none
Nc1c(C(=O)NCc2ccc(Cl)cc2)sc2nc(-c3ccc(F)cc3)ccc12	Cruzain inh noDet 10µM, Cruzain Triton 13µM
Cc1ccc(NCC(=O)N/N=C\C(Br)=C\c2ccccc2)cc1	Cruzain inh noDet 12.6µM
COc1cc(OC)cc(-c2nc3ccccc3c(=O)n2OC(=O)c2ccc(Br)cc2)c1	Cruzain inh noDet 25µM
O=C1CN(C(=O)COc2ccccc2)C(c2ccc(F)cc2)c2cc(Br)ccc2N1 (stereo not drawn)	none
CCOC(=O)c1cnc2ccccc2c1Nc1cccc(OC)c1	none
Cc1ccc(NC(=O)Cn2nnc(C(=O)NCc3cccs3)c2N)cc1Cl	Cruzain inh noDet 25.1µM
O=C(NN1C(=O)c2cc(Br)ccc2NC1c1cc(Br)cc(Br)c1O)c1ccncc1 (stereo not drawn)	Cruzain inh noDet 10µM
COc1ccc(NS(=O)(=O)c2cccc(C(=O)N/N=C(\C)c3ccc(-n4ccnc4)cc3)c2)cc1	none
COc1ccc(C)cc1NC(=O)CSc1ncc2c(n1)-c1ccc(Cl)cc1N(Cc1ccccc1)S2(=O)=O	Cruzain inh noDet 3.16µM
CCOC(=O)c1cccc(Nc2ccc3cc(S(=O)(=O)N4CCCCC4)ccc3n2)c1	Cruzain inh noDet 25µM
O=C(Nc1nc2ccccc2s1)c1cccn(Cc2ccccc2)c1=O	none
COC(=O)c1sc2nc(SCc3cccc(Cl)c3)n(N)c(=O)c2c1C	Cruzain inh noDet inconclusive

High-throughput results as filed in PubChem BioAssay.
